# Results: PubChem BioAssay
# Active and inactive are the calls of the source. No rule for the calls is given here.
# Assay: inhibitors of hydroxyurea-induced Chk1 phosphorylation, primary screen, imaging, HeLa, phospho-Chk1 antibody, percent positive cells (AID 1186)
# Conditions: hydroxyurea-induced phospho-Chk1 immunofluorescence imaging, higher = more signal
row,SMILES,z-score
1,CC1C2C(CCCO)=CC(C3C(=O)N(C(N)=O)C(=O)C23)N1Cc1cccc(OC(F)(F)F)c1 (stereo unspecified),0.37 (inactive)
2,COC(=O)[C@@]1(Cc2ccccc2)[C@H]2c3cc(C(=O)N(C)C)n(Cc4nc5ccccc5[nH]4)c3C[C@H]2CN1C(=O)c1ccccc1,-0.283 (inactive)
3,CO[C@H]1O[C@H](CO)[C@@H](OC(=O)Nc2cccc(F)c2)[C@H](OC(=O)Nc2ccc3c(c2)OCO3)[C@@H]1OC(=O)Nc1ccc2c(c1)OCO2,0.223 (inactive)
4,O=C1C2C=CC(C(O)c3ccccn3)N(Nc3ccc([N+](=O)[O-])cc3)C2C(=O)N1c1ccccc1 (stereo unspecified),1.25 (inactive)
5,CC(C)N1C(=O)[C@@]2(Cc3ccccc31)c1ccccc1C(=O)N(Cc1ccccc1C(F)(F)F)[C@H]2c1ccc(CO)cc1,0.0153 (inactive)
6,CN1C2C=C(c3ccc(CO)cc3)C(C3C(=O)N(C(N)=O)C(=O)C32)C1C1CC1 (stereo unspecified),0.258 (inactive)
7,CC(C)C[C@@H]1NC(=O)[C@@H]2C[C@H](C(=O)NCCCCCNC(=O)CS)[C@H](c3ccc(O)cc3)N2C1=O,0.581 (inactive)
8,CN(C)CCCCNC(=O)[C@H]1C[C@H]2C(=O)N[C@@H](CCCCN(C)C)C(=O)N2[C@H]1c1ccc(O)cc1,-1.63 (inactive)
9,CCOC(=O)C[C@H]1[C@H](OC(=O)c2ccccc2-c2ccccc2)[C@@H](NC(=O)CC(C)C)c2cc(OCCCO)ccc2N1C(=O)c1ccccc1,-0.439 (inactive)
10,CCCCCCc1nc(-c2ccc(OC)nc2)c(C)c2c1[Si](C(C)C)(C(C)C)OC2,-0.531 (inactive)
11,COCCCNC(=O)[C@]1(Cc2ccccc2CN=[N+]=[N-])N=C(c2ccc(OCCCO)cc2)O[C@@H]1c1ccccc1N=[N+]=[N-],-0.364 (inactive)

# Assay: inhibitors of hydroxyurea-induced Chk1 phosphorylation, primary screen, imaging, HeLa, phospho-Chk1 nuclear intensity (AID 1187); also: test concentration not given here
# Conditions: hydroxyurea-induced phospho-Chk1 immunofluorescence imaging, higher = more signal
row,SMILES,z-score
1,CC(C)c1ccc(NN2C(C(O)C(C)c3ccccc3)C=CC3C(=O)N(c4ccccc4)C(=O)C32)cc1 (stereo unspecified),0.739 (inactive)
2,CC(C)C[C@@H]1NC(=O)[C@@H]2C[C@H](C(=O)NCCCCCCNC(=O)CS)[C@H](c3ccc(O)cc3)N2C1=O,-0.1 (inactive)
3,COC(=O)Cn1c(C(=O)N(C)C)cc2c1C[C@H]1CN(C(=O)c3ccccc3)[C@@](Cc3ccccc3)(C(=O)OC)[C@@H]21,0.286 (inactive)
4,COCCOC(=O)N1C(=O)[C@@]2(c3cc(C#CCC(C(=O)OC)C(=O)OC)ccc31)[C@H](c1ccc(O)cc1)N1[C@H](c3ccccc3)[C@H](c3ccccc3)OC(=O)[C@H]1[C@@H]2C(=O)N1CCc2cc(OC)c(OC)cc2C1,0.46 (inactive)
5,Cc1ccc(S[C@]2(C(=O)NCc3ccccc3)CC(=O)N(Cc3ccccc3C(F)(F)F)[C@@H]2c2ccc(CO)cc2I)cc1,0.923 (inactive)
6,O=C1C2C=CC(C(O)C3CCCCC3)N(Nc3ccccc3F)C2C(=O)N1c1ccccc1 (stereo unspecified),0.0942 (inactive)
7,CC[C@H]1C2=C3C(CC[C@H]4C(OCc5ccc(F)cc5C(F)(F)F)OC[C@](C)([C@@H]34)N(C(=O)OC(C)(C)C)C2)C(COC(C)=O)C1COC(C)=O (stereo partly specified),0.294 (inactive)
8,CC1CC/C=C\[C@H]2OC34C=CCN(CCN5CCOCC5)C(=O)[C@H]3N(C(CO)C(C)C)C(=O)[C@@H]4C2C(=O)O1 (stereo partly specified),0.284 (inactive)
9,COC(=O)C[C@H]1O[C@]2(C(=O)N(C)c3ccccc32)[C@@H](C)[C@@H]1[Si](C)(C)c1ccccc1,0.192 (inactive)
10,O=C1O[C@@H](c2ccccc2)[C@@H](c2ccccc2)N2[C@@H](c3ccc(OCCO)cc3)[C@]3(C(=O)Nc4ccc(C#CC5=CCCCC5)cc43)[C@@H](C(=O)Nc3nc4ccccc4s3)[C@H]12,-0.282 (inactive)
11,CCCCN1CC=CC23O[C@@H]4/C=C\CCCOC(=O)C4[C@H]2C(=O)N(CCCCCCO)[C@@H]3C1=O (stereo partly specified),-0.137 (inactive)
12,COC(=O)[C@@]1(Cc2ccc(F)cc2)[C@H]2c3cc(C(=O)N(C)C)n(CCF)c3C[C@H]2CN1C(=O)c1ccccc1,-0.595 (inactive)
13,CCc1cccc(NC(=O)O[C@H]2[C@H](OC(=O)Nc3ccccc3-c3ccccc3)[C@H](OC(=O)Nc3ccccc3-c3ccccc3)[C@@H](OC)O[C@@H]2CO)c1,0.0172 (inactive)
14,C=C(COC)C(=O)CC[C@H](OC(C)=O)c1ccccc1OCCO,-0.218 (inactive)
15,COC(=O)C(CC#Cc1ccc2c(c1)[C@]1(C(=O)N2)[C@H](c2ccc(OCCO)cc2)N2[C@H](c3ccccc3)[C@H](c3ccccc3)OC(=O)[C@H]2[C@@H]1C(N)=O)C(=O)OC,-0.303 (inactive)
